The values that follow come from PubChem BioAssay AID1962 (The Scripps Research Institute Molecular Screening Center, 2009).

Screen size: about 300,000 compounds; about 2,500 (0.83%) were called active. This is one part of a sample in which actives are shown more often than they occur. Values without a mark were called inactive.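 Rule for the calls: active = inhibition above the mean of all tested compounds plus 3 SD, set per screening campaign (cut at about 24% in these data); inactive = the rest.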

This assay relates to tRNA 2'-phosphotransferase TPT1 (Candida albicans SC5314). The assay is described as follows: Candida albicans TPT1 enzyme inhibitors, primary screen, biochemical, fluorescence polarization (AID 1962).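 Note: plate controls were DMSO alone for no effect and ferristatin control at 100 nM for full effect.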 As to conditions: recombinant caTPT1, FP RNA substrate dephosphorylation; at 5 µM; stronger effect = higher value. On the technique in general: In fluorescence polarisation assays a small probe gives low polarisation when free and higher when bound to something large.
As usually defined, the inhibition is the drop in the measured response relative to a control, in per cent. Turning to `CC1CCN(C(=O)c2ccc(CSc3ccc(Cl)cc3)cc2)CC1`, the inhibition was -4.05%.

As to `CCOC(=O)[C@H]1[C@H]2COc3ccc(OC)cc3[C@@H]2N2C(=O)c3ccc(F)cc3NC(=O)[C@@]12C`, the inhibition is 0.85%.

On to `CCCCCCc1cc2cc(-c3nnc(-c4ccccc4)o3)c(=O)oc2cc1O`, for which the inhibition was 133% (active).

`COc1ccc2cc(C(=O)C3CCCN(C(=O)c4sc(C)nc4C)C3)ccc2c1` (stereo unspecified): the inhibition was -0.57%.

As for `O=C1Nc2cc(C(=O)N3CCN(c4ccc(F)cc4)CC3)ccc2NC1CSCc1cccc(F)c1` (stereo unspecified), the inhibition is 134% (active).

Turning to `NC(=O)c1cc2ccccc2o/c1=N/NC(=O)c1cccc(F)c1`, the inhibition was -1.51%.

For `CC(C(=O)N1CCN(c2ccccc2F)CC1)c1ccc([N+](=O)[O-])cc1` (stereo unspecified), the inhibition was 0.08%.

Turning to `CC(=O)Nc1ccc(S(=O)(=O)N(C)c2nc3ccccc3nc2Cl)cc1`, the inhibition is -0.11%.

As for `COc1cc(/C=C2/C(=O)NN(c3ccc(F)cc3)C2=O)cc([N+](=O)[O-])c1O`, the inhibition is -1.74%.

On to `COc1ccc(/C=C2\SC(=S)N(CCC(=O)Nc3ccccn3)C2=O)cc1OC`, for which the inhibition is 1.07%.

`O=C1/C(=C\c2ccsc2)NC(=S)N1c1ccccc1`: the inhibition is 0.45%.

Turning to `Cc1cccc(NS(=O)(=O)c2cc(Cl)ccc2Cl)n1`, the inhibition was -0.05%.

In the case of `O=C(/C=C/c1ccc(N2CCOCC2)cc1)c1ccccc1`, the inhibition is 84.1% (active).

Regarding `Cc1ccc2nc(-c3ccncc3)cc(C(=O)Nc3ccncc3)c2c1`, the inhibition is -2.29%.

Turning to `COC(=O)C1(S(=O)(=O)C2(C(=O)OC)CCCC2)CCCC1`, the inhibition is -0.48%.

For the compound `Cc1ccc(-n2c(O)c(C=Nc3ccc(S(=O)(=O)Nc4ncccn4)cc3)c3ccccc3c2=O)cc1C`, the inhibition was 1.02%.

Regarding `Cc1cc(/C=C2/SC(=O)N(CC(=O)N3CCCC3)C2=O)c(C)n1C`, the inhibition is -4.95%.

With `CCc1ccnc(NS(=O)(=O)c2ccc3c(c2)OCCO3)c1`, the inhibition is -1.71%.

For the compound `CO[C@@H]1[C@@H](OC(N)=O)[C@@H](O)C(Oc2ccc3c(O)c(NC(=O)c4ccc(O)c(CC=C(C)C)c4)c(=O)oc3c2C)OC1(C)C` (stereo partly specified), the inhibition is -0.98%.

As for `CCOC(=O)c1cc(NC(=O)c2cccnc2)ccn1`, the inhibition is -2.33%.

With `COc1cccc(CNC(=O)C2CCCN(S(=O)(=O)N3CC(C)CC(C)C3)C2)c1` (stereo unspecified), the inhibition is -2.25%.

Consider `CC1=CC2=NC(=O)/C(=C/c3coc4ccccc4c3=O)C(=N)N2O1`, for which the inhibition was 34.6% (active).

For the compound `CSCCC(NC(=O)c1ccc(Cl)cc1Cl)C(=O)NNC(=O)c1csc(N2CCOCC2)n1` (stereo unspecified), the inhibition is 1.09%.

For `O=C(Nc1cccc(F)c1)c1cc(-c2ccco2)nc2ccccc12`, the inhibition is 14.1%.

For `O=C(CSc1nnc(Nc2ccccc2)s1)Nc1cccnc1Cl`, the inhibition is -0.7%.

In the case of `O=C(CNC(=O)C1COc2ccccc2O1)N/N=C/c1cc(Br)c(O)c(Br)c1` (stereo unspecified), the inhibition is 2.18%.

Regarding `COC(=O)Cn1cnc2scc(-c3ccc(C)c(C)c3)c2c1=O`, the inhibition was 1.3%.

For `COc1ccc(NC(=O)CN(C)C(=O)c2ccc(COc3ccccc3)o2)cc1`, the inhibition is 1.15%.

In the case of `O=c1oc2ccccc2c(CNc2ccccc2)c1[N+](=O)[O-]`, the inhibition is -2.94%.

On to `CC(=O)Oc1ccc(N(C(C)=O)S(=O)(=O)c2ccc3ccccc3c2)cc1Br`, for which the inhibition was -2.05%.

Consider `CCOc1cc(-c2cc(-c3ccc(NC(C)=O)cc3)nc(N)c2C#N)ccc1O`, for which the inhibition was 2.32%.

On to `CCOC(=O)c1sc(=NC(=O)c2ccc(Br)cc2)n(C)c1C`, for which the inhibition is -2.11%.

With `CCOC(=O)/C(C#N)=C/c1ccc(N2CCN(Cc3ccccc3)CC2)cc1`, the inhibition was 48% (active).

Consider `CCc1ccc(C(CNc2nc(C(F)(F)F)nc3ccccc23)N(C)C)cc1` (stereo unspecified), for which the inhibition was -2.4%.

Regarding `C/C(=N\Nc1nc(N2CCOCC2)nc(N2CCOCC2)n1)c1ccc([N+](=O)[O-])cc1`, the inhibition was 0.13%.

`CCOC(=O)CC1C(=O)NCCN1c1nc2c(C)cccn2c(=O)c1/C=C1\SC(=S)N(C(C)CC)C1=O` (stereo unspecified): the inhibition was 145% (active).

`CCOC(=O)c1cc(NC(=O)c2ccc(Cl)cc2)c(=O)oc1-c1ccccc1`: the inhibition was -4.37%.

`CC(=O)N1CCN(C(=O)c2cc(-c3ccc(C)o3)nc3ccccc23)CC1`: the inhibition was -4.79%.

Consider `Cc1cc(C)c(S(=O)(=O)N2C=CC(C(F)(F)F)=NCC2)c(C)c1`, for which the inhibition was -0.62%.

Take `CN(C)Cc1c(C(=O)N/N=C/c2ccccc2OCc2ccc(F)cc2)nnn1-c1nonc1N`: the inhibition was 2.3%.

With `O=S1(=O)CCO[C@H]2Cc3ccccc3[C@H]2N1Cc1ccccc1`, the inhibition was 3.47%.

For the compound `CCCNC(=S)N1CCC(NC(=O)c2ccc(OC)cc2)CC1`, the inhibition was 3.14%.

With `Cc1nc(-c2ccc(Cl)cc2)sc1C1(C)CC(c2ccccc2F)=NO1` (stereo unspecified), the inhibition is 1.26%.

For the compound `O=C(c1cccc(F)c1)N1CCN(c2ccc([N+](=O)[O-])c(N3CCCCC3)c2)CC1`, the inhibition is -2.61%.

As for `Cc1cccc(NC(=O)c2cccc(S(=O)(=O)N3CCCC3)c2)n1`, the inhibition was -1.41%.

For `Cc1ccc(NC(=O)Nc2nnc(-c3ccncc3)s2)cc1`, the inhibition is -0.82%.

Consider `COc1ccccc1/C=N/Nc1nc(C)c(C(C)=O)s1`, for which the inhibition was 28% (active).

On to `COC(=O)c1[nH]c2ccccc2c1NC(=O)CN1CCCc2ccccc21`, for which the inhibition is 11.9%.

Consider `COc1cc(/C=N/Nc2nc3ccccc3s2)ccc1O`, for which the inhibition is -1.42%.

In the case of `CC(=O)Nc1ccc(/C=C/C(=O)c2ccccc2)cc1`, the inhibition is 15.6%.

`O=C(CN1C(=O)NC(Cc2ccccc2)(Cc2ccccc2)C1=O)NCC1CCCCC1`: the inhibition is 0.35%.

For `O=C(N/N=C/c1sc(N2CCCCC2)nc1-c1cccs1)c1cccnc1`, the inhibition is 61.1% (active).

As for `Cc1ccccc1OCCOc1ccc([N+](=O)[O-])cc1/C=N/n1cnnc1`, the inhibition is 2.12%.

In the case of `O=C(Nc1ccccc1Cl)/C(Cl)=C(\Cl)S(=O)c1ccccc1` (stereo unspecified), the inhibition was -2.57%.

Regarding `Cc1c(-c2ccccc2)cn2c1-c1ccc(C)n1CC2`, the inhibition is 49% (active).

As for `O=S(=O)(c1cccc(Cn2nnc(-c3ccc(F)cc3)n2)c1)N1CCOCC1`, the inhibition is 0.07%.

Take `O=C(N1CCOCC1)N1CCOCC1`: the inhibition is -4.04%.

As for `Cc1ccc2[nH]c(=O)c(CN3CCCCC3)c(-c3ccccc3)c2c1`, the inhibition is 31.4% (active).

As for `O=C(O)c1ccc(N/N=C/c2ccc3ncccc3c2)cc1`, the inhibition is -4.36%.

Regarding `Nc1nonc1-n1nnc(C(=O)N/N=C/c2cc(Br)ccc2O)c1CSC1=NCCS1`, the inhibition is 24.7% (active).

For the compound `COc1ccc(C(=O)NC2CC2)cc1OC1CCN(Cc2ccc(SC)cc2)CC1`, the inhibition was -0.85%.

As to `CC[n+]1cc(C)ccc1/C=C/c1ccc(N(C)C)cc1`, the inhibition is 29.6% (active).

Turning to `COc1ccc(CCN2C(=O)C(C)=C(C)C2=O)cc1OC`, the inhibition is 1.36%.

Regarding `Cc1c(Cl)c([N+](=O)[O-])nn1Cc1ccc(C(=O)N/N=C\c2cc(Cl)ccc2O)o1`, the inhibition is 1.45%.

Consider `COc1cc(/C=C(\C#N)c2nc3c(s2)CC(C)CC3)ccc1O` (stereo unspecified), for which the inhibition is 128% (active).

`CC(C)(Oc1ccc(C2CC2(Cl)Cl)cc1)C(=O)O` (stereo unspecified): the inhibition was -2.25%.

For the compound `CC1CCCCC1NC(=O)CSc1nnc(-c2ccncc2)n1CCCN(C)C` (stereo unspecified), the inhibition is -2.27%.

For `Cc1ccc2cc(/C=N/NC(=O)[C@@H]3CCCN3)c(Cl)nc2c1`, the inhibition was -2.39%.

Regarding `COc1cc(NC(=O)C2=CC(c3ccco3)=NS(=O)(=O)N2C)cc(OC)c1OC`, the inhibition was -0.29%.

For `Cc1ccc(C(=O)C(=S)N2CCOCC2)cc1`, the inhibition is 0.27%.

As for `CCCC(=O)Nc1ncnc2c1ncn2[C@@H]1O[C@@H]2OP(=O)(O)OC[C@H]2[C@H]1OC(=O)CCC`, the inhibition was -4.36%.

Turning to `COc1ccc(C(=O)Nc2sc(C)c(C)c2CN2CCOCC2)cc1`, the inhibition was 2.12%.

Regarding `C#CCOCCOCCOCCNc1nc(N2CCN(C(=O)Cn3cc(CCCCN)nn3)CC2)nc(N2CCN(C(=O)[C@H](CCCCN)n3cc(CCC(=O)O)nn3)CC2)n1`, the inhibition is -1.83%.

For `O=[N+]([O-])c1ccc(N=Cc2c(O)ccc3ccccc23)cc1`, the inhibition was 3.33%.

For the compound `C=CCn1c(SCc2cccc(F)c2)nc2cc(C(=O)N3CCC(C(N)=O)CC3)ccc2c1=O`, the inhibition is -3.32%.

In the case of `COc1ccc(CCNC(=S)N2CCN(S(=O)(=O)c3ccc(F)cc3)CC2)cc1`, the inhibition was -2.45%.

Take `O=C(c1cc(-c2ccc(Cl)cc2)on1)N1CCN(c2ccccc2)CC1`: the inhibition was -0.95%.

For the compound `CCSC(C)CC1C/C(=N/O)c2c(C)noc2C1` (stereo unspecified), the inhibition was -7.78%.

As for `CN1C(=O)CC(c2ccccc2)C1=O` (stereo unspecified), the inhibition was -3.97%.

Regarding `CC1CCC(CN2CCN=C2N(C)C)CC1` (stereo unspecified), the inhibition was -1.25%.

For the compound `C=CCn1c(COc2ccc(F)cc2)nnc1SCC(=O)Nc1cccc(S(N)(=O)=O)c1`, the inhibition was -5.67%.

As to `Cc1cc(/C=N/NC(=O)c2cccnc2)c(C)n1CC(C)C`, the inhibition is -3.6%.

Regarding `CCN(CC)C(=O)CSC(Nc1cccc(F)c1)=C(C#N)C#N`, the inhibition was 62.4% (active).

Consider `Cc1cc(/C=N/Nc2ccc([N+](=O)[O-])cn2)c(C)n1-c1cccc(C(=O)O)c1`, for which the inhibition was 43% (active).

For `CCOc1ccc(-n2c(O)c(/C=N/c3ccnn3Cc3ccncc3)c3ccccc3c2=O)cc1`, the inhibition is 44.3% (active).

Regarding `CCOCCn1[nH]c2ccccc2c1=O`, the inhibition is -0.9%.

As for `CCCCCCSc1ccc([C@@H]2[C@@H]3C(=O)N(CC)C(=O)[C@@H]3[C@]3(C(=O)OC)CCCCN23)cc1OC`, the inhibition is 1.68%.

For `CCOc1cc(-c2noc(CCCC(=O)NC3CCCCC3)n2)ccc1OC`, the inhibition was 3.27%.

`Cc1ccc(CC2S/C(=C(/C#N)C(=O)N3CCOCC3)N(c3ccccc3)C2=O)cc1` (stereo unspecified): the inhibition is 27.6% (active).

Turning to `Cc1ccc(-c2nn(-c3ccccc3)cc2/C=C2\SC(=S)N(CCCCCC(=O)O)C2=O)o1`, the inhibition is 49.2% (active).

On to `Cc1ccc(CSCC2Nc3ccc(C(=O)N4CCN(c5ccc(F)cc5)CC4)cc3NC2=O)cc1` (stereo unspecified), for which the inhibition is 133% (active).
